The list is not random: actives were taken first. Their share in the collection is about 7.1%.
S2 tox = cell viability loss in ATXN counter-screen. S2 cells (HEK-293 line with an ATXN2-luciferase reporter) viability, CellTiter-Fluor protease fluorescence, 24 h. Potency, µM (highest dose often 56.7 µM), actives largely listed as cytotoxic. 400,000 tested, 0.49% active. AID 651635; further: potency means the concentration at half of the fitted maximal effect; nearly all actives have a fitted effect of over 40% in size
ATXN2 expr inh = ATXN2 expression inhibition; HEK-293 ATXN2-luciferase reporter, luminescence, 24 h; Potency, µM (highest dose often 57 µM), for the others: at the highest dose activity change, negative = inhibition, hits mostly inhibitors; 360,000 tested, 0.72% active; AID 1745845; further: potency means the concentration at half of the fitted maximal effect; on the % scale 0 is the no-effect control and ±100 the full control effect; nearly all actives have a fitted effect of over 55% in size
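qHTS (up to 57 uM final) was run with 24 h compound exposure of reporter cells at 37 °C. Each well was multiplexed: SteadyGlo luminescence measured ATXN2-luciferase expression after a fluorogenic Gly-Phe-AFC viability readout (25 uM final).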
IL-1B inflam inh = inflammasome signaling inhibition, IL-1 beta readout. 360,000 tested, 4.7% active. activity change, % at 57.5 µM. THP-1 LPS/ATP IL-1B secretion, AlphaLISA, 16 h; active compounds read low; in the data active means activity change below about -50%; inconclusive means mostly about -30% to -49%; further: on the % scale 0 is the no-effect control and ±100 the full control effect
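Secreted IL-1B measured by AlphaLISA bead assay after 16 h compound exposure of THP-1 cells; compounds (final up to 57.5 uM) added 1 h before LPS (250 ng/mL) and ATP (1.25 mM) stimulation; lower signal means less secretion.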
PINK1 modulator = changes PINK1 expression | 410,000 tested, 0.2% active | Potency, µM (top dose mostly 76.6 µM), for the others: top-dose activation (PINK1 increase), hits mostly activators | PINK1 immunofluorescence, high-content cytometry, 24 h; active means well fitted activation curve with a large enough effect; inconclusive means small, poorly fitted or top-dose-only effect; cell line not stated here; further: potency means the concentration at half of the fitted maximal effect; % of control where 0% means no effect; nearly all actives have a fitted effect of over 65% in size
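Measures PINK1 amount and localization on or inside mitochondria by immunofluorescence. Stable cells get compounds at 5 concentrations for 24 hours before fixation and staining; CCCP controls included.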
SW480 rereplic = induces DNA re-replication in SW480 colon adenocarcinoma cells; SW480 DNA re-replication, Hoechst DNA content imaging, 48 h; Potency, µM (top dose mostly 46.1 µM), without a hit: top-dose re-replication activation, actives largely listed as activators; 340,000 tested, 1.8% active; further: potency means the concentration at half of the fitted maximal effect; % of control where 0% means no effect; nearly all actives have a fitted effect of over 55% in size
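Cells (250 per well) received 23 nL compound or DMSO by pin tool and were kept 48 hr at 37 C, 5% CO2. Nuclei were then stained with Hoechst for 40 min and scanned for DNA content.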
MCF10A rerep = induces DNA re-replication in MCF 10a normal breast cells | MCF 10A DNA re-replication, Hoechst nuclear intensity, 48 h | Potency, µM (series often up to 46.1 µM), for the others: at the top dose activity, positive = re-replication, most hits filed as activators | 350,000 tested, 2.9% active; further: potency means the concentration at half of the fitted maximal effect; % of control where 0% means no effect; nearly all actives have a fitted effect of over 50% in size
* hit, by the source's call; ! = repeats disagree; [ ] = another dose, or the depositor's remark. Unless noted, the call rests on the fitted dose curve; in most records, active means well fitted curve in the direction sought with a large enough effect; inconclusive means small, poorly fitted or top-dose-only effect, or another doubt; inactive means no such curve, though single readings can be large; an effect the other way counts as inactive or inconclusive.

Screening O=C(NCCN1Cc2ccccc2OC(c2ccccc2F)C1)c1cncs1 (stereo unspecified) returned S2 tox inactive and PINK1 modulator 0%.
COc1ccc(N(C(=O)c2ccccc2C)S(=O)(=O)c2ccc(C)cc2)cc1 was read as S2 tox inactive, ATXN2 expr inh -22% and PINK1 modulator 6%.
Screening O=C1CCCCc2sc(Br)c([N+](=O)[O-])c2N1 returned S2 tox inactive, ATXN2 expr inh 22%, IL-1B inflam inh -105*, PINK1 modulator -2%, SW480 rereplic 2.9µM* and MCF10A rerep inconclusive.
`CC1=C(C(=O)Nc2ccc(C)cn2)C(c2cnn(C)c2)C2=C(CCCC2=O)N1` (stereo unspecified) gave S2 tox inactive, ATXN2 expr inh -6%, IL-1B inflam inh 4, PINK1 modulator -4%, SW480 rereplic 0.52µM* and MCF10A rerep 0%.
`COc1ccc(C2=NC3(CCCCCC3)N(CC(=O)Nc3ccc(C)c(C)c3)C2=O)cc1` gave PINK1 modulator 0%.
For CC(C)C[C@H]1CN([C@@H](CC(C)C)CN2CCC[C@@H]2CN2C(=S)NC[C@@H]2Cc2ccc(O)cc2)C(=S)N1CC1CCCCC1 the results were S2 tox 32µM*, ATXN2 expr inh 0%, IL-1B inflam inh inconclusive and PINK1 modulator inconclusive.
`CN(C)CCn1cnc2c(c1=N)C(c1ccccc1)c1ccc3ccccc3c1O2` (stereo unspecified) gave ATXN2 expr inh inconclusive, IL-1B inflam inh -57*, PINK1 modulator -1%, SW480 rereplic -2% and MCF10A rerep inconclusive.
Screening CCCC(=O)Nc1nn(C)c2nc3ccc(C)cc3cc12 returned S2 tox inactive, ATXN2 expr inh -7%, IL-1B inflam inh 18, PINK1 modulator -1%, SW480 rereplic inconclusive and MCF10A rerep 20%.
`CN1CCc2c(sc3c2C(=O)NC(c2ccc(-c4ccc(Cl)cc4)o2)N3)C1` (stereo unspecified) gave ATXN2 expr inh -16%, PINK1 modulator 8%, SW480 rereplic inconclusive and MCF10A rerep 23µM*.
CCOc1c(Br)cc(/C=C(\C#N)C(=O)NC2CC2)cc1OC was read as S2 tox inactive, ATXN2 expr inh -4%, IL-1B inflam inh -13, PINK1 modulator 3%, SW480 rereplic 2% and MCF10A rerep 8%.
Screening COCc1cc(S(=O)c2ccc(Cl)cc2)nc(C)n1 (stereo unspecified) returned S2 tox inconclusive, ATXN2 expr inh -42%, IL-1B inflam inh -9, PINK1 modulator 4%, SW480 rereplic inconclusive and MCF10A rerep 15µM*.
Screening CN(CC(=O)Nc1ccc(Cl)c(Cl)c1)C1CCCCC1 returned S2 tox inactive, ATXN2 expr inh -14%, IL-1B inflam inh -10, PINK1 modulator 40µM*, SW480 rereplic 22% and MCF10A rerep 29%.
Screening Cc1nn2c(N3CCN(C)CC3)c3c(nc2c1-c1ccccc1)CCCC3 returned S2 tox 20µM*, ATXN2 expr inh inconclusive, IL-1B inflam inh -22, PINK1 modulator -3%, SW480 rereplic 21% and MCF10A rerep inconclusive.
Screening COc1cnc(-c2ccccn2)nc1Oc1cccc(Cl)c1 returned S2 tox inconclusive, ATXN2 expr inh -13%, IL-1B inflam inh 5, PINK1 modulator 7%, SW480 rereplic 3% and MCF10A rerep 1%.
For CCc1ccc(-c2csc(NC(=O)C3CCCO3)c2C(=O)OC(C)C)cc1 (stereo unspecified) the results were S2 tox inactive, ATXN2 expr inh 20%, IL-1B inflam inh 9, PINK1 modulator 4%, SW480 rereplic inconclusive and MCF10A rerep 26µM*.
`Oc1c(C(Nc2cccnc2)c2ccccc2F)ccc2cccnc12` (stereo unspecified) gave PINK1 modulator 1%.
Screening Nc1nc2c(c(=O)[nH]1)N(C=O)C(CNc1ccc(C(=O)N[C@@H](CCC(=O)O)C(=O)O)cc1)CN2 (stereo partly specified) returned S2 tox inactive.
CCN(C[C@H]1N[C@@](Cc2ccccc2)(C(=O)OC)[C@H]2C(=O)N(Cc3ccccc3)C(=O)[C@@H]12)C(C)=O was read as S2 tox inactive, ATXN2 expr inh 3%, IL-1B inflam inh -86*, PINK1 modulator 2%, SW480 rereplic 15% and MCF10A rerep -1%.
Screening CCOc1ccc(-c2nc(C#N)c(N3CCCCCC3)o2)cc1 returned S2 tox inactive, ATXN2 expr inh -8%, IL-1B inflam inh -61*, PINK1 modulator 0%, SW480 rereplic -11% and MCF10A rerep 1%.
For CCN(CC)CCCNC1=C(Cl)C(=O)c2ccccc2C1=O the results were S2 tox 24µM*, ATXN2 expr inh inconclusive, IL-1B inflam inh -110*, PINK1 modulator -1%, SW480 rereplic inconclusive and MCF10A rerep inconclusive.
Screening O=[N+]([O-])c1ccc(O)c(/C=N/NC(=S)Nc2ccc(Cl)cc2Cl)c1 returned S2 tox inactive, ATXN2 expr inh -7%, IL-1B inflam inh 119, PINK1 modulator 40µM*, SW480 rereplic inconclusive and MCF10A rerep 23%.
`CC(=O)Nc1cccc(NC(=O)c2c(-c3ccccc3)c(-c3ccccc3)nn(C)c2=O)c1` gave PINK1 modulator -1%.
For CC(=O)Oc1ccc(C(=O)Nc2ccccc2NC(=O)c2ccc(OC(C)=O)cc2)cc1 the results were S2 tox inconclusive, IL-1B inflam inh 1, PINK1 modulator 2%, SW480 rereplic -8% and MCF10A rerep 8%.
For COc1ccc(CNC(=O)c2cc3c(-c4ccccc4F)nn(C)c3s2)cc1 the results were S2 tox inactive, ATXN2 expr inh -21% and PINK1 modulator 1%.
`COc1cc(=O)n2c(c1C(=O)N(C)Cc1nonc1C)CCN(Cc1ccccc1Cl)CC2` gave S2 tox inactive and PINK1 modulator 0%.
Cn1c(=O)cc(OCCCC(=O)Nc2ccc(F)cc2)c2ccccc21 was read as S2 tox inactive, ATXN2 expr inh 18% and PINK1 modulator 5%.
Screening CCCc1c(-c2ccc(Cl)cc2)ncn1CCc1ccccc1OC returned S2 tox 35µM*, ATXN2 expr inh inconclusive, IL-1B inflam inh -93* and PINK1 modulator -1%.

Screens: PubChem, National Center for Advancing Translational Sciences (NCATS)
